For ten molecules, growth inhibition results are on record in PubChem BioAssay (NCI).

SMILES strings stand for the structures. This is part of a sample that, as a whole, favours compounds with a hit. Of some 79,000 tested, about 15% had one in any assay. Unmarked numbers belong to inactive results. Activity calls are given as the source filed them. Cut-off read from the data, not from the text of the source: active = growth inhibition above about 70%; inactive = the rest.

Assay [1] can be described thus: NCI Yeast Anticancer Drug Screen. Data for the rad50 strain (AID 155).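 Note: 0% = growth of vehicle-only cultures of the same strain.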 The note with it: S. cerevisiae rad50 strain growth inhibition, stronger effect = higher value. The method in brief:
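Growth of the mutant yeast was measured after compound exposure and referenced to vehicle-treated cultures.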

Assay [2] is described as follows: NCI Yeast Anticancer Drug Screen. Data for the mec2-1 strain (AID 157). Particulars: S. cerevisiae mec2-1 strain, stronger effect = higher value. The method in brief:
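Mutant yeast (mec2-1) grown with compound; growth inhibition relative to vehicle control reported.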

Assay [3] is described as follows: NCI Yeast Anticancer Drug Screen. Data for the sgs1 mgt1 strain (AID 161).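 Note: 0% = growth of cultures given vehicle only.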 The note with it: S. cerevisiae sgs1 mgt1 strain, stronger effect = higher value. The method in brief: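 Percent growth inhibition was derived by comparing compound-exposed mutant yeast with vehicle-exposed cultures. The strain carries alterations in DNA damage repair.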
Assay [4] can be described thus: NCI Yeast Anticancer Drug Screen. Data for the cln2 rad14 strain (AID 165).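 Note: 0% = growth equal to vehicle treated cultures.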 Particulars: S. cerevisiae cln2 rad14 strain, stronger effect = higher value. The method in brief: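 Readout is yeast growth inhibition versus vehicle-treated controls, using a strain with cln2 and rad14 alterations exposed to compound.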
Assay [5] can be described thus: NCI Yeast Anticancer Drug Screen. Data for the mlh1 rad18 strain (AID 175). The note with it: S. cerevisiae mlh1 rad18 strain growth inhibition, stronger effect = higher value. The method, boiled down:
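Genetically defined yeast (DNA repair-deficient) exposed to compounds; growth inhibition determined relative to vehicle.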

Assay [6] is described as follows: NCI Yeast Anticancer Drug Screen. Data for the bub3 strain (AID 167). The note with it: S. cerevisiae bub3 mutant strain, stronger effect = higher value. The method in brief:
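Whole-cell yeast assay. The mutant strain was incubated with compounds, and growth inhibition was determined by comparison with vehicle-treated cells.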

Where [7] appears, read: at 5.0 µM (retest, dose inferred, filed as 0.5).
The mark [8] stands for this setting: at 50.0 µM (retest, dose inferred, filed as 5.0).

For `CCOC(=O)/C(C)=N/Nc1cc(Cl)ccc1O`, the growth inhibition in assay [1] (setting [7]) was 0%; in assay [1] (setting [8]), 55%; in assay [1] (at 50.0 µM) it was 95.5% (active); in assay [2] (setting [7]), 4%; in assay [2] (setting [8]), 32%; in assay [2] (at 50.0 µM) it was 94% (active). Further, the growth inhibition in assay [3] (setting [7]) is 4%; in assay [3] (setting [8]) it was 42%; in assay [3] (at 50.0 µM) it was 58%; in assay [4] (setting [7]), -62%; in assay [4] (setting [8]), 51%; in assay [4] (at 50.0 µM), 70.8% (active). Moreover, the growth inhibition is 7% in assay [5] (setting [7]), 63% in assay [5] (setting [8]) and 88.8% (active) in assay [5] (at 50.0 µM).
On to `C=CCCCCn1c2ccccc2c2c(C)c3c[n+](C)ccc3c(C)c21`, for which the growth inhibition in assay [1] (setting [7]) is 99% (active); in assay [1] (setting [8]), 99% (active); in assay [1] (at 50.0 µM), 89.7% (active); in assay [2] (setting [7]) it was 99% (active); in assay [2] (setting [8]) it was 99% (active); in assay [2] (at 50.0 µM), 91.8% (active). Besides, the growth inhibition in assay [3] (setting [7]) is 97% (active); in assay [3] (setting [8]), 97% (active); in assay [3] (at 50.0 µM) it was 90.3% (active); in assay [4] (setting [7]) it was 100% (active); in assay [4] (setting [8]), 100% (active); in assay [4] (at 50.0 µM), 90.7% (active). Also, the growth inhibition was 98% (active) in assay [5] (setting [7]), 98% (active) in assay [5] (setting [8]) and 88.8% (active) in assay [5] (at 50.0 µM).
On to `CCCCCCCCCCCCS`, for which the growth inhibition in assay [1] (setting [7]) was 0%; in assay [1] (setting [8]) it was -3%; in assay [1] (at 50.0 µM), 26.2%; in assay [2] (setting [7]), -1%; in assay [2] (setting [8]), -1%; in assay [2] (at 50.0 µM), 6.25%. The growth inhibition in assay [3] (setting [7]) is -3%; in assay [3] (setting [8]), -1%; in assay [3] (at 50.0 µM), 15.9%; in assay [4] (setting [7]), -2%; in assay [4] (setting [8]), 1%; in assay [4] (at 50.0 µM) it was 43.3%. The growth inhibition in assay [6] (setting [7]) is 2%; in assay [6] (setting [8]), -3%; in assay [6] (at 50.0 µM), -20.6%; in assay [5] (setting [7]), 3%; in assay [5] (setting [8]) it was 6%; in assay [5] (at 50.0 µM), -30.9%.
Turning to `Nc1ccc2c(S(=O)(=O)O)cc(S(=O)(=O)O)cc2c1`, the growth inhibition is 3% in assay [1] (setting [7]); 0% in assay [1] (setting [8]); -21.6% in assay [1] (at 50.0 µM); 2% in assay [2] (setting [7]); -1% in assay [2] (setting [8]); -6.25% in assay [2] (at 50.0 µM). Besides, the growth inhibition was 0% in assay [3] (setting [7]); -2% in assay [3] (setting [8]); -10.4% in assay [3] (at 50.0 µM); 2% in assay [6] (setting [7]); -2% in assay [6] (setting [8]); 6.3% in assay [6] (at 50.0 µM). Further, the growth inhibition was 1% in assay [5] (setting [7]), -1% in assay [5] (setting [8]) and -31.4% in assay [5] (at 50.0 µM).
As for `C=CCc1ccc(OC(=O)CCl)c(OC)c1`, the growth inhibition in assay [1] (setting [7]) is 1%; in assay [1] (setting [8]), 23%; in assay [1] (at 50.0 µM), 64.8%; in assay [2] (setting [7]) it was 1%; in assay [2] (setting [8]), 9%; in assay [2] (at 50.0 µM) it was 27.8%. Further, the growth inhibition in assay [3] (setting [7]) was -1%; in assay [3] (setting [8]), 5%; in assay [3] (at 50.0 µM) it was 12.6%; in assay [4] (setting [7]), 2%; in assay [4] (setting [8]), 8%; in assay [4] (at 50.0 µM), 28.8%. Moreover, the growth inhibition in assay [6] (setting [7]) was -2%; in assay [6] (setting [8]), 3%; in assay [6] (at 50.0 µM) it was 18.6%; in assay [5] (setting [7]) it was 0%; in assay [5] (setting [8]), 26%; in assay [5] (at 50.0 µM), 81.7% (active).
For `Nc1ccccc1SC(C[N+](=O)[O-])c1ccc2c(c1)OCO2` (stereo not given), the growth inhibition in assay [1] (setting [7]) is 82% (active); in assay [1] (setting [8]) it was 99% (active); in assay [1] (at 50.0 µM), 98.8% (active); in assay [2] (setting [7]), 72% (active); in assay [2] (setting [8]) it was 100% (active); in assay [2] (at 50.0 µM), 99% (active). Besides, the growth inhibition is 69% in assay [3] (setting [7]); 99% (active) in assay [3] (setting [8]); 99% (active) in assay [3] (at 50.0 µM); 45% in assay [4] (setting [7]); 99% (active) in assay [4] (setting [8]); 97% (active) in assay [4] (at 50.0 µM). For the same molecule, the growth inhibition in assay [5] (setting [7]) is 65%; in assay [5] (setting [8]), 99% (active); in assay [5] (at 50.0 µM) it was 99% (active).
On to `Cc1cc(=Nc2ccc3c(c2)c(N)cc(C)[n+]3C)nc(N)n1C`, for which the growth inhibition in assay [1] (setting [7]) was 84% (active); in assay [1] (setting [8]) it was 88% (active); in assay [1] (at 50.0 µM), 97.1% (active); in assay [2] (setting [7]) it was 78% (active); in assay [2] (setting [8]), 95% (active); in assay [2] (at 50.0 µM) it was 92.5% (active). Besides, the growth inhibition in assay [3] (setting [7]) is 78% (active); in assay [3] (setting [8]), 61%; in assay [3] (at 50.0 µM), 95.2% (active); in assay [6] (setting [7]), 75% (active); in assay [6] (setting [8]), 87% (active); in assay [6] (at 50.0 µM) it was 89.1% (active). Also, the growth inhibition in assay [5] (setting [7]) is 83% (active); in assay [5] (setting [8]), 90% (active); in assay [5] (at 50.0 µM), 97.5% (active).
In the case of `CNc1nc(N)nc(N(C)c2ccc(Br)cc2)c1N=O`, the growth inhibition was 22% in assay [1] (setting [7]); 71% (active) in assay [1] (setting [8]); 68.2% in assay [1] (at 50.0 µM); 40% in assay [2] (setting [7]); 58% in assay [2] (setting [8]); 12.3% in assay [2] (at 50.0 µM). Besides, the growth inhibition in assay [3] (setting [7]) was 11%; in assay [3] (setting [8]) it was 32%; in assay [3] (at 50.0 µM), 17.6%; in assay [4] (setting [7]) it was 16%; in assay [4] (setting [8]), 33%; in assay [4] (at 50.0 µM), -30.7%. Also, the growth inhibition in assay [6] (setting [7]) is 20%; in assay [6] (setting [8]) it was 64%; in assay [6] (at 50.0 µM), 21.2%; in assay [5] (setting [7]), 36%; in assay [5] (setting [8]), 79% (active); in assay [5] (at 50.0 µM), 43.9%.
`c1ccc(CC(Cc2ccccc2)c2cccnc2)cc1`: the growth inhibition in assay [1] (setting [7]) is 18%; in assay [1] (setting [8]), 84% (active); in assay [1] (at 50.0 µM), 98.7% (active); in assay [2] (setting [7]), 21%; in assay [2] (setting [8]) it was 62%; in assay [2] (at 50.0 µM) it was 98.3% (active). The growth inhibition was 35% in assay [3] (setting [7]); 89% (active) in assay [3] (setting [8]); 98.7% (active) in assay [3] (at 50.0 µM); 34% in assay [4] (setting [7]); 66% in assay [4] (setting [8]); 97.9% (active) in assay [4] (at 50.0 µM). For the same molecule, the growth inhibition in assay [6] (setting [7]) was 43%; in assay [6] (setting [8]), 88% (active); in assay [6] (at 50.0 µM), 99% (active); in assay [5] (setting [7]) it was 25%; in assay [5] (setting [8]), 84% (active); in assay [5] (at 50.0 µM) it was 98.3% (active).
In the case of `O=C(Cc1nc2ccccc2s1)Nc1ccc2ccccc2c1`, the growth inhibition in assay [1] (setting [7]) was -8%; in assay [1] (setting [8]), 99% (active); in assay [1] (at 50.0 µM), 98% (active); in assay [2] (setting [7]), 18%; in assay [2] (setting [8]) it was 99% (active); in assay [2] (at 50.0 µM), 98.5% (active). Moreover, the growth inhibition in assay [3] (setting [7]) is 31%; in assay [3] (setting [8]), 99% (active); in assay [3] (at 50.0 µM), 97.8% (active); in assay [4] (setting [7]) it was -1%; in assay [4] (setting [8]), 99% (active); in assay [4] (at 50.0 µM), 95.3% (active). Further, the growth inhibition in assay [6] (setting [7]) was 12%; in assay [6] (setting [8]), 99% (active); in assay [6] (at 50.0 µM) it was 97.8% (active); in assay [5] (setting [7]) it was 13%; in assay [5] (setting [8]), 99% (active); in assay [5] (at 50.0 µM) it was 97.8% (active).
